# A selection: hits, their analogues and other compounds. The true share with any hit is near 3.5%.
# GPR151 activ – activates the human receptor GPR151 | Q8TDV0 | PathHunter beta-arrestin GPR151 cells, luminescence | activation, % at 11.2 µM | hit rate 1% among 650,000 | AID 1508602; in the data active = activation above about 4.9%;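 note: 0% = median of compound wells and 100% = cells with positive control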
# MITF inh – human MITF inhibition, primary screen; hit rate 0.91% among 650,000; inhibition, % at 2.6 µM; AlphaScreen MITF homodimerization, bead proximity signal; O75030; in the data active = inhibition above about 50%;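 note: 0% = vehicle wells with protein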
# TEAD-YAP block – TEAD-YAP interaction inhibition; HEK-TIYL cells, TEAD-Gal4/YAP UAS-luciferase luminescence; inhibition, % at 9.12 µM; hit rate 1.4% among 640,000; in the data active = inhibition above about 32%;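 note: 0% = median of test compound wells and 100% = reference inhibitor wells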
# FBW7 act – activators of human E3 ligase FBW7; AlphaScreen FBW7–phospho-cyclin E peptide binding, activator screen; normalized activity (activation), % at 26.1 µM; hit rate 0.13% among 650,000; AID 1259310; in the data active = normalized activity above about 1.9%;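 note: purified mutant Fbw7 with reduced substrate affinity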
# Target sequence (Q969H0 whole entry, looked up): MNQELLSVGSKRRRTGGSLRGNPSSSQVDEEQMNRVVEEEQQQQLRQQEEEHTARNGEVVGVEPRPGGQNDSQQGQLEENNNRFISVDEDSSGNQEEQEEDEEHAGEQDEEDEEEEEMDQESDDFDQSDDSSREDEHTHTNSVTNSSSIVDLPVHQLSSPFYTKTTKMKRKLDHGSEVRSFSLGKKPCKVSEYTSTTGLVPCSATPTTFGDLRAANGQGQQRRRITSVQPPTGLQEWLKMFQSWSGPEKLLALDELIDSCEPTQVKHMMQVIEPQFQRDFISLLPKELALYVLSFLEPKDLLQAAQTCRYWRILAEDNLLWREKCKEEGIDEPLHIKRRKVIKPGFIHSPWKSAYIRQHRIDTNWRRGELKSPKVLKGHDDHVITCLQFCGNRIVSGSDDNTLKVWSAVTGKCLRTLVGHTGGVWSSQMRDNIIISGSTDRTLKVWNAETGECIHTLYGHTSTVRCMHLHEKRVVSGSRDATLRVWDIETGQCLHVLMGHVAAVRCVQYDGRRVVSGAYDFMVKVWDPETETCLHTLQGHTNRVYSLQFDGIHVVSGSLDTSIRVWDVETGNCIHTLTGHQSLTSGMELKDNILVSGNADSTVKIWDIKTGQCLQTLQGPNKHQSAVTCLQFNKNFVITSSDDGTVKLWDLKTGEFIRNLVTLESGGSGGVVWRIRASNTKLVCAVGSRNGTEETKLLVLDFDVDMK
# MITF inh conf – confirmation of human MITF inhibitors. shares compounds with MITF inh. AlphaScreen MITF homodimerization, biotin/His-MITF beads. inhibition, % at 2.6 µM. hit rate 16% among 4,700. AID 1259372;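 active = inhibition above a cutoff derived from the DMSO control wells, cut at about 28% in these data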;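 note: 0% = MITF dimer wells with DMSO only; inhibitors lower the bead chemiluminescence by keeping MITF from dimerizing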
# AlphaScreen DR – AlphaScreen optical interference, dose response counter-screen; hit rate 6% among 480; IC50, µM; AID 1259373; shares compounds with MITF inh; AlphaScreen optical interference counterscreen, cell-free; call rule not given here
# AS interf ctr – optically interferes with AlphaScreen signal | shares compounds with MITF inh | LysRS AlphaScreen counterscreen, signal interference, triplicate | inhibition, % at 2.6 µM | hit rate 7.6% among 4,700 | AID 1259376;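 active = inhibition above a cutoff derived from the DMSO control wells, cut at about 30% in these data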
# * = called active by the depositor; / = no result shown.
SMILES,GPR151 activ,MITF inh,TEAD-YAP block,FBW7 act,MITF inh conf,AS interf ctr,others
O=C(O)CC1S/C(=N/N=C2\CSC(=O)N2)NC1=O (stereo not drawn),0.1,92.0*,9.1,-0.5,83.8*,100.3*,
Cn1c(=O)cc(N2CCCC2)n(Cc2ccc(F)cc2F)c1=O,-0.8,10.1,1.0,0.0,/,/,
COc1ccc([N+](=O)[O-])cc1NC(=O)C1(c2ccc(OC)c(OC)c2)CCCC1,0.3,53.5*,-8.0,0.0,-14.2,-6.7,
CCCS(=O)(=O)N1CCN(Cc2cc(OC)c(O)c(OC)c2)CC1,-1.5,55.6*,2.0,0.3,-2.0,10.9,
CCOc1cccc(OCCN2CCNCC2)c1,-0.7,75.1*,-2.0,-0.2,9.2,-12.9,
N#CC1=C(N)C(C#N)(C#N)C(c2cccs2)C2CC(c3ccccc3)CC=C12 (stereo not drawn),1.9,23.3,-3.5,1.1,/,/,
COc1c(OC(C)=O)ccc(/C=N/NC(=O)COc2c(C)cccc2C)c1[N+](=O)[O-],0.0,6.7,19.7,0.1,/,/,
CCN(CC)C(=O)c1sc(NC(=O)c2cccnc2)c(C(=O)OC)c1C,-0.3,14.2,-3.2,0.1,/,/,
COc1ccc(CN2CCN(Cc3ccc4c(c3)OCO4)CC2)cc1OC,0.0,81.6*,-1.3,-0.1,10.9,9.2,
Cc1ccccc1OCC(=O)Nc1ccc([N+](=O)[O-])cc1Cl,1.0,54.0*,5.0,0.3,-12.2,-3.7,
O=C(NCc1cccc(C(F)(F)F)c1)c1cccc(NCCN2CCOCC2)n1,4.1,5.7,12.1,-0.2,/,/,
CCN(CC)C(=O)C1CCCN(c2nc3ccc(C(=O)NCCN(C(C)C)C(C)C)cc3s2)C1 (stereo not drawn),2.8,10.3,0.0,0.1,/,/,
NC(=O)C1CCN(S(=O)(=O)c2ccc(S(N)(=O)=O)cc2)CC1,-0.1,5.5,-2.0,0.1,/,/,
CC(C)n1cc(-c2ccc3cnc(Nc4ccc(-n5cnc(N6CCOCC6)n5)cc4)nc3c2Cl)cn1,1.7,12.4,5.8,-0.1,/,/,
C=CCn1c(=O)c2c(nc3n2CCCN3c2cc(C)cc(C)c2)n(C)c1=O,-0.3,3.2,12.1,-0.2,/,/,
O=C(COc1ccccc1C(=O)OC1CCCC1=O)Nc1cccc(C(F)(F)F)c1 (stereo not drawn),1.7,62.5*,5.7,-0.2,72.5*,3.1,AlphaScreen DR=>6.77
COc1cccc(-c2cnc(NCc3ccc(F)cc3F)n2C)c1,2.1,51.0*,-5.0,0.3,-15.5,-4.4,
O=C(Nc1ccccc1-c1ccccc1)C1CCCN1C(=O)Nc1ccccc1 (stereo not drawn),0.6,79.0*,6.5,0.1,11.6,16.4,
O=C(c1cccc(F)c1)N1CCC(Cn2cnc3ccccc32)CC1,2.2,49.8,3.7,-0.1,/,/,
Cc1nc(NCC2CC2)sc1-c1ccn(CCN2CCOCC2)n1,-0.2,-7.0,-4.6,-0.1,/,/,
O=C(Nc1ccc(NC(=O)c2cccs2)cc1)c1ccco1,-2.6,75.9*,-46.5,0.0,-3.1,-4.3,
COc1cc(CN2CCN(Cc3cccc(Cl)c3)CC2)cc(OC)c1OC,-0.6,68.7*,1.7,-0.2,7.0,12.8,
O=C1CCCN1CCCNc1nc(-c2ccc(N3CCOCC3)nc2)nc2c1ncn2-c1ccsc1,-1.8,-10.4,48.2*,0.1,/,/,
Cn1c(-c2ccc3c(c2)OCO3)cnc1NCc1cccc(F)c1,-0.4,54.5*,-29.6,0.1,-16.4,-6.3,
FC(F)(F)c1ccccc1CN1CCC(N2CCCC2)CC1,1.2,57.2*,0.0,0.0,6.5,12.6,
SMILES,GPR151 activ,MITF inh,TEAD-YAP block,FBW7 act,MITF inh conf,AS interf ctr,others
CCCCC[C@H](O)/C=C/[C@H]1C(=O)C[C@H](O)[C@@H]1C/C=C\CCCCC(=O)NCCCCCNC(=O)CCCC[C@@H]1SC[C@@H]2NC(=O)N[C@@H]21,-0.8,123.6*,/,/,123.0*,100.6*,
O=C(CNC1CC1)Nc1ccc(CN2CCCCC2)cc1,0.0,17.6,-3.1,-0.2,/,/,
COc1ccccc1NC(=O)C1=C(C)Nc2nc(CCCO)nn2C1c1ccc(O)cc1 (stereo not drawn),-0.3,-13.6,-1.7,-0.1,/,/,
CCOc1ccc(/C=C/C(=O)Nc2nc3ccc(S(C)(=O)=O)cc3s2)cc1OC,0.3,73.2*,-0.8,0.1,-0.8,2.1,
Cc1ccc(C(=O)N/N=C/c2ccc([N+](=O)[O-])s2)cc1,0.5,-4.0,26.3,0.0,/,/,
O=C(CN1C(=O)C2C3C=CC(C3)C2C1=O)NCc1ccccc1 (stereo not drawn),-0.5,9.3,1.7,0.3,/,/,
Fc1ccccc1N1CCN(Cc2ccccn2)CC1,-0.5,55.7*,-11.1,-0.2,-1.1,9.8,
O=S(=O)(Cc1ccc(F)cc1)NCC(c1ccsc1)N1CCOCC1 (stereo not drawn),0.1,78.1*,6.0,0.0,-2.0,-0.7,
CN1CCN(c2ccnc3c(-c4ccccc4Oc4ccccc4)cnn23)CC1,0.3,-8.9,-3.3,0.3,/,/,
COc1cc2cc(C#N)c(SCC(=O)NCC3CCCO3)nc2cc1OC (stereo not drawn),-0.4,-6.0,0.0,0.0,/,/,
COc1cccc(Nc2cc(N3CCCC3)c3noc4c3c2C(=O)c2ccccc2-4)c1,0.2,14.0,4.0,-0.1,/,/,
COc1ccc(CN2CCN(Cc3ccc(Br)cc3)CC2)cc1OC,-1.1,73.6*,17.3,-0.1,5.2,2.6,
COc1ccc(NC(=O)/C(C#N)=N/Nc2cc(C(=O)O)ccc2C)cc1,0.8,4.1,-2.2,-0.1,/,/,
CCOC(=O)c1c(-c2ccc(OC)cc2)csc1NC(=O)CN1CCOCC1,-0.7,70.8*,-9.1,0.0,-1.8,9.6,
CCN1CCc2c(sc(NC(=S)NC(=O)/C=C/c3ccco3)c2C(N)=O)C1,1.5,77.5*,-13.5,-0.5,78.9*,3.2,AlphaScreen DR=>6.48
CC(=O)c1cccc(NC(=O)N2CCN(C/C=C/c3ccccc3)CC2)c1,-0.3,-4.0,2.4,0.2,/,/,
COc1cc(OC)cc(C(=O)N2CCN(Cc3ccncc3)CC2)c1,0.7,83.7*,9.2,-0.4,3.5,4.0,
COC(=O)CNc1ncnc2scc(-c3ccccc3)c12,-0.8,10.4,-4.0,0.2,/,/,
COc1ccc(-c2cc(NC(=NCc3ccco3)SC)n[nH]2)c(OC)c1,0.3,9.8,23.9,0.6,/,/,
CSc1nnc(CN2CCSCC2)n1C,-1.0,64.1*,4.1,0.1,-3.2,-5.2,
COc1ccc(C(=O)N/C(=C\c2ccc([N+](=O)[O-])cc2)C(=O)Nc2ccc(C)c(C)c2)c(Cl)c1,-1.2,60.9*,-14.8,1.3,-1.2,-3.5,
CC(C)(C)NCCOCCOc1ccccc1-c1ccccc1,1.4,63.3*,-4.7,0.0,-1.7,0.1,
O=P(O)(O)C(O)(CCNC(=S)Nc1ccccc1)P(=O)(O)O,-1.0,85.5*,4.1,-0.5,66.9*,6.2,AlphaScreen DR=>6.83
C=CCOc1ccc(/C(O)=C2\C(=O)C(=O)N(c3nc(C)c(C(=O)OC)s3)C2c2ccc(OC)c(OC)c2)c(C)c1 (stereo not drawn),-0.6,-4.2,-2.1,-0.1,/,/,
CC(NS(=O)(=O)c1cccc2nsnc12)C(=O)O (stereo not drawn),-1.3,10.9,-7.4,0.2,/,/,
Cc1c(C(=O)N2CCN(c3ccc(-c4ccccn4)nn3)CC2)cnn1-c1ccccc1,1.0,75.0*,-4.5,-1.3,96.0*,100.6*,
N/C(CC(=O)NC1CCCCC1)=N\OCC(=O)NC(c1ccccc1)c1ccccc1,1.2,12.0,9.1,0.0,/,/,

# Screens: PubChem BioAssay, The Scripps Research Institute Molecular Screening Center
